Assay results taken from the supplement of paper PMC10681739.

molecular target: T1, ETS1 (UniProt P14921); test: ETS1 binding intensity (PBM fluorescence), ETS1 alone (arbitrary fluorescence units); higher = stronger binding; conditions: ETS1 concentration 1 nM; RUNX1 concentration 0 nM
T1 sequence: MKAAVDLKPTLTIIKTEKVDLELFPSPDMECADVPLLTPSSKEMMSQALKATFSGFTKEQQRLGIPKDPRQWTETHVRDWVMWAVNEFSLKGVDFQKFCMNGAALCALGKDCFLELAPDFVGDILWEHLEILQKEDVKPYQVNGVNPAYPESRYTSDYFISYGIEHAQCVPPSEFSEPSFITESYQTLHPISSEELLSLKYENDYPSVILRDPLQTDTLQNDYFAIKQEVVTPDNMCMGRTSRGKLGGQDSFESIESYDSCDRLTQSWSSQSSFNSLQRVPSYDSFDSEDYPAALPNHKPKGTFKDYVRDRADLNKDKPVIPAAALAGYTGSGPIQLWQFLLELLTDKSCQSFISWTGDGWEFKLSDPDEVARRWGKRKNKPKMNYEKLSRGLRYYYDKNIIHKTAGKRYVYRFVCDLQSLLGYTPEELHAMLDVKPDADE

Row | Sequence | ETS1 binding intensity
1 | TCAATGACAGGAAGTTTTTAAACCACATACGGCTAA | 2780
2 | GCCCGCCCCGGAAGTGCAAACTGTGTGGTCTGGCAG | 3980
3 | TTTATCATGAATGCAGGATGTGGGCAGACTCACAGC | 2590
4 | CCTTTACGTTTTCCTGTTGCGGGTTCTATCGCTCTG | 506
5 | TGTGTAAGAGGAAACACCAAAACCACAAATATGAAA | 736
6 | CCTTGCAGCAACGGATGTGGGTTTTTTTTTTTCTTT | 4030
7 | GAGAAACAGGAAGAGGGGTGGTGGTTACGGAACACG | 2290
8 | AAGAAAAAGGGAGGATGTGGTTTAGCAAAAGCACTG | 1420
9 | GAAATCACATCCTTTTGCAAAACCACAGGTGTTTTG | 409
10 | AAGACAACATCCTGCCGGCACAGCCTGCGGGTTACT | 576
11 | AGGCCGCCTACAGGATGTTGGAAACCACAGGGCCCG | 2910
12 | ACCCTGAAATTACCCGGATGTGGTCCCCGCGCGCGC | 6470
13 | GATATGGCAGGAAGTAGGGCCTGGAAACCGCACGGC | 3390
14 | ACACCTCAGGAAGTGGCAGAGACCACAACAAGTCAG | 701
15 | CTCCAGGGACAACCCGGAAACCACATTGCCCAGCGT | 2230
16 | ATTTCGCTGAAAACAGGAAACCACGAAGCCCAGATG | 3270
17 | TGGGCAGGAAGTGGTATCTGATTGTGGTTTTGATTT | 3960
18 | TCTAAATCACTTCCTGTTACAGAAACCACAGGCCTG | 4300
19 | CGCCGAACTTCCGGCAGTAAATTCCGTGGTTTCCCT | 2800
20 | GGGACAGACTCTCCAGGATGTGGTTGGATTTTGGGC | 1520
21 | AGCCTACATCCTGCACTGCTTAACCACAGCCCGCCT | 509
